The source of these data is PubChem BioAssay.

Test [1] can be described thus: antimalarial activity against Dd2 strain (AID 2302;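 active = growth inhibition above 50% at the single 2 µM test dose, taken to imply half-maximal potency below 2 µM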;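 also: 0% = DMSO untreated growth and 100% = chloroquine plus artemisinin killed control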). The conditions noted are these: P. falciparum Dd2 in RBCs, LDH growth readout, 72 h; at 2 µM; stronger effect = higher value.
Test [2] is described as follows: HepG2 cytotoxicity, primary screen, cytotoxicity control for P. falciparum antimalarial project, cell-based, ATP luminescence (AID 2303;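 active = inhibition above 50%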;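 also: 0% = DMSO wells and 100% = digitonin-killed cells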). The following applies: HepG2 viability, 24-48 h, at 10 µM, stronger effect = higher value.
For test [3], the target named is L-lactate dehydrogenase (Plasmodium falciparum (isolate CDC / Honduras)) (UniProt Q27743). In words: PfLDH activity inhibition – cell lysate, 3D7 strain, counter-screen for P. falciparum growth inhibition project (AID 2304).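 Also: 0% = vehicle and 100% = reference inhibitor.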 The conditions noted are these: P. falciparum 3D7 crude extract, LDH APAD/NBT absorbance; at 2 µM; stronger effect = higher value. On the technique in general: Counterscreens check selectivity or assay interference.
Chain of L-lactate dehydrogenase (Plasmodium falciparum (isolate CDC / Honduras)) (Q27743 whole entry, looked up): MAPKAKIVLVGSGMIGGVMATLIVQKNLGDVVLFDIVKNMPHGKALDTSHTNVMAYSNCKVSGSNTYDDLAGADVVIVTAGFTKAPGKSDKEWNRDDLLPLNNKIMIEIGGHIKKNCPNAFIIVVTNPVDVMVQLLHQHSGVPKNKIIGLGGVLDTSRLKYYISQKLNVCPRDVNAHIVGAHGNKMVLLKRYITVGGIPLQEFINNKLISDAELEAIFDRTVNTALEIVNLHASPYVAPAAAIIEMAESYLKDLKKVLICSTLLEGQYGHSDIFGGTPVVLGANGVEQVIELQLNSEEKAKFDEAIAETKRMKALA

Test [4] can be described thus: inhibition of 3D7 malaria parasite growth – strain 3D7 (AID 2306).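 Also: 0% = DMSO wells and 100% = chloroquine plus artemisinin control wells.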 The following applies: P. falciparum 3D7 erythrocytic growth, LDH absorbance, 72 h; at 2 µM; stronger effect = higher value.
The target of test [5] is Calcium-dependent protein kinase 1 (Plasmodium falciparum (isolate 3D7)) (UniProt P62344). In words: PfCDPK1 kinase inhibitors, biochemical, TCAMS library (AID 1159585; cut-off not given, nearly all actives have IC50 up to about 0.98 µM;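 also: inhibitors leave more ATP so luminescence rises with inhibition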). The conditions noted are these: recombinant PfCDPK1, Kinase-Glo ATP depletion luminescence. For orientation: Kinase-Glo reads ATP consumption through a luciferase reaction.
Chain of Calcium-dependent protein kinase 1 (Plasmodium falciparum (isolate 3D7)) (P62344 whole entry, looked up): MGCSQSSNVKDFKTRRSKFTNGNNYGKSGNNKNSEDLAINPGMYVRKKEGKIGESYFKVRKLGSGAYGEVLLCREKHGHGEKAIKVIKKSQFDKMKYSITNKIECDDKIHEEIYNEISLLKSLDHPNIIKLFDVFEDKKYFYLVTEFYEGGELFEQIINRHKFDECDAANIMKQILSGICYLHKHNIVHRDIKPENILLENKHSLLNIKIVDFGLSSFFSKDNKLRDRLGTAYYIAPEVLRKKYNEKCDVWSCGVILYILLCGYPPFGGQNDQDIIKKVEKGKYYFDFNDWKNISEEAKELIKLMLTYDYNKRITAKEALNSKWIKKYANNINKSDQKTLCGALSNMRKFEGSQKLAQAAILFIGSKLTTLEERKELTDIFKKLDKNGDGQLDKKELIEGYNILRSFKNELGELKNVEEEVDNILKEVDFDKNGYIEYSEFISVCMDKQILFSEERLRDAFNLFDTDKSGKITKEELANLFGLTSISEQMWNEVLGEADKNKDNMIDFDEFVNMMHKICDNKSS
The target of test [6] is Plasmodium falciparum protein kinase 6 (PK6, PF3D7_1337100) (UniProt Q8IDW1). Kind of test: PfPK6 kinase inhibitors, biochemical, TCAMS library (AID 1159586). The following applies: recombinant PfPK6, Kinase-Glo ATP depletion luminescence.
Chain of Plasmodium falciparum protein kinase 6 (PK6, PF3D7_1337100) (Q8IDW1 1-305): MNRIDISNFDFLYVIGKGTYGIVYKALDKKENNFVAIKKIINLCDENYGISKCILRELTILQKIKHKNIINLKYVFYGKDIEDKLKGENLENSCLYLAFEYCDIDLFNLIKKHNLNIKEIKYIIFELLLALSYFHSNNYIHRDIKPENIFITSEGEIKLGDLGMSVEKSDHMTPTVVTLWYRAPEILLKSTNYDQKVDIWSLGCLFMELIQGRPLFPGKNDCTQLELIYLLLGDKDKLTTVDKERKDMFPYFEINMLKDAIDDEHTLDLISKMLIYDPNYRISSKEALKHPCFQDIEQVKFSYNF
The target in test [7] is Protein kinase 7 (PK7), Plasmodium falciparum 3D7 (PF3D7_0213400) (UniProt Q7YTF7). In words: inhibition of Plasmodium PK7 catalytic activity – biochemical, TCAMS antimalarial set, Kinase-Glo luminescence (AID 1159587). The following applies: recombinant PfPK7, Kinase-Glo ATP depletion luminescence.
Chain of Protein kinase 7 (PK7), Plasmodium falciparum 3D7 (PF3D7_0213400) (Q7YTF7 1-343): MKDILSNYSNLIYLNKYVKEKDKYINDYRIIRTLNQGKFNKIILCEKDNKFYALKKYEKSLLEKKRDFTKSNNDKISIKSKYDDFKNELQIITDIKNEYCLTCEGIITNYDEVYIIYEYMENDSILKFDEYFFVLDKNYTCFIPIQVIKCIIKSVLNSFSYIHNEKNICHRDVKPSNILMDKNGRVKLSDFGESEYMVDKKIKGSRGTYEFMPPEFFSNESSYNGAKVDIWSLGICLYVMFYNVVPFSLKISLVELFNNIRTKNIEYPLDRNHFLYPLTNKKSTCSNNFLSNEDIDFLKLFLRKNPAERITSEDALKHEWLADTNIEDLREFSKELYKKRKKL
Test [8] has as its target Calcium-dependent protein kinase 4 (Plasmodium falciparum (isolate 3D7)) (UniProt Q8IBS5). Kind of test: PfCDPK4 kinase inhibitors, biochemical, TCAMS library (AID 1159588; cut-off not given, nearly all actives have IC50 up to about 0.91 µM). The following applies: recombinant PfCDPK4, Kinase-Glo ATP depletion luminescence.

Unmarked numbers belong to inactive results. For some of these results: Entries with a potency or affinity are not part of this list. Active and inactive are the calls of the source. Unless noted, no rule for the calls is given here.

Chain of Calcium-dependent protein kinase 4 (Plasmodium falciparum (isolate 3D7)) (Q8IBS5 whole entry, looked up): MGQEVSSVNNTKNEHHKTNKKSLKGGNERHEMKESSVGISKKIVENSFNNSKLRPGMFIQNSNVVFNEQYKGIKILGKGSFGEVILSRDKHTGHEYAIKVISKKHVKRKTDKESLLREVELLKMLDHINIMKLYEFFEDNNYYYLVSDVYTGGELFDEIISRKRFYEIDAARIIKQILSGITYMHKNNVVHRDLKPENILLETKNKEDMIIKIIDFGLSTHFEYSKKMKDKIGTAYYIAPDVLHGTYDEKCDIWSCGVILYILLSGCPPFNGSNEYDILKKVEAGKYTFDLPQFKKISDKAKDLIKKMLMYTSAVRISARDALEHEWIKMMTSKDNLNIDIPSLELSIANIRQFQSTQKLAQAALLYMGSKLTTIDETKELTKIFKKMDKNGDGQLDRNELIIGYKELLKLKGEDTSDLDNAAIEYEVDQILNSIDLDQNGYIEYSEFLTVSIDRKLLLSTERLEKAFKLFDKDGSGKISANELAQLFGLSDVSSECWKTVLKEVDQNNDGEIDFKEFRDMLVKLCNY

Consider `O=C(c1ccc(-c2ccc(Cl)cc2)o1)N1CCc2cc3nccc(N4CCN5CCC[C@H]5C4)c3cc21`, for which the growth inhibition in test [1] is 86% (active); in test [4], 101% (active). Further, the inhibition (commonly the change of the read-out against control, counted positive when it falls) was 1% in test [2] and -3% in test [3]. The result in test [5], in test [6], in test [7] and in test [8] was inactive.

For `COc1cc(Cc2cnc(N)nc2N)cc(OCCn2ccccc2=O)c1OC`, the values for the growth inhibition in test [1] and in test [4] were -3% and 97% (active), respectively. The inhibition in test [2] was 4%; in test [3], 2%. Also, the result in test [5], in test [6], in test [7] and in test [8] was inactive.

`O=C(/C=C/c1ccc(Cl)c(Cl)c1)NCCCCCN1CCCC(CNS(=O)(=O)c2ccc(F)cc2)C1` (stereo not given): the growth inhibition in test [1] is 7%; in test [4], 91% (active). Moreover, the inhibition in test [2] is 56% (active); in test [3], 1%. Besides, the outcome in test [5], in test [6], in test [7] and in test [8] was inactive.

For the compound `COc1ccc(CNC2CCN(C)CC2)cc1-c1ccc(S(=O)(=O)NC2CCC2)s1`, the figures for the growth inhibition in test [1] and in test [4] were 94% (active) and 100% (active), respectively. The values for the inhibition in test [2] and in test [3] were 32% and 5%, respectively. Further, the result in test [5], in test [6], in test [7] and in test [8] was inactive.

Consider `O=C(C=Cc1cccs1)Nc1ccc(-c2nc3ccccc3[nH]2)cc1`, for which the figures for the growth inhibition in test [1] and in test [4] were 3% and 83% (active), respectively. Also, the inhibition in test [2] is -4%; in test [3] it was 4%. The outcome in test [5], in test [6], in test [7] and in test [8] was inactive.

For the compound `COc1ccc2nc(C)cc(NCc3cccc4ccccc34)c2c1`, the growth inhibition in test [1] is 72% (active); in test [4], 102% (active). The results for the inhibition in test [2] and in test [3] were 28% and -7%, respectively. Moreover, the result in test [5], in test [6], in test [7] and in test [8] was inactive.

With `COc1ccc(-c2ccc(NC(=O)c3cccc(C#N)c3)cc2)cc1CN(C)C`, the growth inhibition in test [1] is 10%; in test [4] it was 103% (active). The inhibition in test [2] was 11%; in test [3], 0%. Also, the outcome in test [5], in test [6], in test [7] and in test [8] was inactive.

Take `Cc1ccc2nc(C)cc(NN=CC=Cc3ccccc3)c2c1`: the values for the growth inhibition in test [1] and in test [4] were 28% and 92% (active), respectively. In addition, the inhibition in test [2] was 0%; in test [3], 4%. Moreover, the result in test [5], in test [6], in test [7] and in test [8] was inactive.

`O=c1sn(-c2csc3ccccc23)c2ccccc12`: the growth inhibition in test [1] is 54% (active); in test [4], 94% (active). For the same compound, the inhibition was 14% in test [2] and -6% in test [3]. In addition, the result in test [5], in test [6], in test [7] and in test [8] was inactive.

Consider `CCCN(CCC)CCCOc1ccc(C(=O)c2c(-c3ccc(OCCCN(CCC)CCC)cc3)oc3ccc(Cl)cc23)cc1`, for which the growth inhibition is 95% (active) in test [1] and 96% (active) in test [4]. Also, the figures for the inhibition in test [2] and in test [3] were 100% (active) and -8%, respectively. Besides, the outcome in test [5], in test [6], in test [7] and in test [8] was inactive.

`COc1ccc2nccc([C@@H](O)CN3CCC(NCc4cc5cccc(O)c5[nH]4)CC3)c2c1`: the growth inhibition was 35% in test [1] and 101% (active) in test [4]. Besides, the inhibition in test [2] is -10%; in test [3], -6%. In addition, the outcome in test [5], in test [6], in test [7] and in test [8] was inactive.

`CCCC(C)n1ccc2c3c(N)nc(N)nc3ccc21` (stereo not given): the figures for the growth inhibition in test [1] and in test [4] were 91% (active) and 94% (active), respectively. Further, the inhibition in test [2] was 70% (active); in test [3], -2%. The outcome in test [5], in test [6], in test [7] and in test [8] was inactive.

`COc1ccc2nccc([C@@H](O)CN3CC[C@H](NCc4ccc5c(n4)NC(=O)CS5)[C@H](F)C3)c2c1`: the growth inhibition in test [1] is 88% (active); in test [4] it was 89% (active). For the same compound, the inhibition was 5% in test [2] and 0% in test [3]. Moreover, the result in test [5], in test [6], in test [7] and in test [8] was inactive.

Consider `CCOc1ccc2nc(C)cc(NN=Cc3cccc([N+](=O)[O-])c3)c2c1`, for which the growth inhibition in test [1] is 93% (active); in test [4], 101% (active). Moreover, the inhibition in test [2] is 7%; in test [3] it was 0%. Further, the result in test [5], in test [6], in test [7] and in test [8] was inactive.

As to `Cc1ccc(CNc2cc(C(F)(F)F)nc(-c3ccc(S(C)(=O)=O)cc3)n2)cc1`, the growth inhibition in test [1] was 72% (active); in test [4], 89% (active). Moreover, the inhibition in test [2] is 2%; in test [3] it was -4%. The outcome in test [5], in test [6], in test [7] and in test [8] was inactive.

For `c1ccc(-c2ccc(CNCCCNc3nc4ccccc4[nH]3)cc2)cc1`, the figures for the growth inhibition in test [1] and in test [4] were 0% and 95% (active), respectively. For the same compound, the figures for the inhibition in test [2] and in test [3] were 20% and -4%, respectively. Besides, the result in test [5], in test [6], in test [7] and in test [8] was inactive.

In the case of `COc1ccc(CNCc2ccccc2)cc1-c1ccc(S(=O)(=O)NCCN2CCCC2)c(F)c1`, the results for the growth inhibition in test [1] and in test [4] were 42% and 87% (active), respectively. Also, the inhibition in test [2] was 29%; in test [3] it was 5%. Also, the result in test [5], in test [6], in test [7] and in test [8] was inactive.

With `O=C(Nc1ccccc1F)NC1CCN(c2ccnc(Nc3ccc(F)cc3)n2)C1` (stereo not given), the figures for the growth inhibition in test [1] and in test [4] were 74% (active) and 95% (active), respectively. Besides, the inhibition in test [2] was 0%; in test [3], -7%. Further, the outcome in test [5], in test [6], in test [7] and in test [8] was inactive.

Consider `COc1ccc2ncc(F)c(CCN3CCC(CNCc4cccc5c4OCO5)CC3)c2n1`, for which the growth inhibition in test [1] was 37%; in test [4], 93% (active). The figures for the inhibition in test [2] and in test [3] were 39% and -2%, respectively. Moreover, the outcome in test [5], in test [6], in test [7] and in test [8] was inactive.

Turning to `Cc1cnc(NCC2CCCCC2)nc1N[C@@H](CC(C)C)C(=O)Nc1ccccc1`, the results for the growth inhibition in test [1] and in test [4] were 55% (active) and 96% (active), respectively. For the same compound, the inhibition in test [2] is 12%; in test [3], -2%. In addition, the result in test [5], in test [6], in test [7] and in test [8] was inactive.
